43 compounds from PubChem BioAssay AID1224864 (Chung Lab, Department of Pediatrics, Emory University, 2016) can be followed below.

SMILES strings stand for the structures. Screen size: about 2,000 compounds; about 20 (1%) were called active. No rule for the calls is given here. Many of the other results were omitted from the sample, so actives are more common in it than they were. Residues, ends and D or L forms follow the SMILES beside them. *: point of attachment. Boc = CC(C)(C)OC(=O)*; OBn = c1ccc(CO*)cc1

The target in the test is Cystic fibrosis transmembrane conductance regulator (Homo sapiens) (UniProt P13569). Nature of the test: correctors of F508del-CFTR surface localization, primary screen, imaging, HeLa, high-content microscopy, immunofluorescence (AID 1224864).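 Also: HeLa cells stably expressing F508del-CFTR stained with 3G11 antibody against NBD1.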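 As to plasma membrane CFTR intensity: mean immunofluorescence in a thin cell-margin band taken as plasma membrane.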 As to conditions: PM immunofluorescence imaging, 24 h, at 10 µM, stronger effect = higher value, relative to vehicle wells set at 100; total CFTR intensity: measured here: total cellular F508del-CFTR signal.
Chain of Cystic fibrosis transmembrane conductance regulator (Homo sapiens) (P13569 whole entry, looked up, stated change not applied): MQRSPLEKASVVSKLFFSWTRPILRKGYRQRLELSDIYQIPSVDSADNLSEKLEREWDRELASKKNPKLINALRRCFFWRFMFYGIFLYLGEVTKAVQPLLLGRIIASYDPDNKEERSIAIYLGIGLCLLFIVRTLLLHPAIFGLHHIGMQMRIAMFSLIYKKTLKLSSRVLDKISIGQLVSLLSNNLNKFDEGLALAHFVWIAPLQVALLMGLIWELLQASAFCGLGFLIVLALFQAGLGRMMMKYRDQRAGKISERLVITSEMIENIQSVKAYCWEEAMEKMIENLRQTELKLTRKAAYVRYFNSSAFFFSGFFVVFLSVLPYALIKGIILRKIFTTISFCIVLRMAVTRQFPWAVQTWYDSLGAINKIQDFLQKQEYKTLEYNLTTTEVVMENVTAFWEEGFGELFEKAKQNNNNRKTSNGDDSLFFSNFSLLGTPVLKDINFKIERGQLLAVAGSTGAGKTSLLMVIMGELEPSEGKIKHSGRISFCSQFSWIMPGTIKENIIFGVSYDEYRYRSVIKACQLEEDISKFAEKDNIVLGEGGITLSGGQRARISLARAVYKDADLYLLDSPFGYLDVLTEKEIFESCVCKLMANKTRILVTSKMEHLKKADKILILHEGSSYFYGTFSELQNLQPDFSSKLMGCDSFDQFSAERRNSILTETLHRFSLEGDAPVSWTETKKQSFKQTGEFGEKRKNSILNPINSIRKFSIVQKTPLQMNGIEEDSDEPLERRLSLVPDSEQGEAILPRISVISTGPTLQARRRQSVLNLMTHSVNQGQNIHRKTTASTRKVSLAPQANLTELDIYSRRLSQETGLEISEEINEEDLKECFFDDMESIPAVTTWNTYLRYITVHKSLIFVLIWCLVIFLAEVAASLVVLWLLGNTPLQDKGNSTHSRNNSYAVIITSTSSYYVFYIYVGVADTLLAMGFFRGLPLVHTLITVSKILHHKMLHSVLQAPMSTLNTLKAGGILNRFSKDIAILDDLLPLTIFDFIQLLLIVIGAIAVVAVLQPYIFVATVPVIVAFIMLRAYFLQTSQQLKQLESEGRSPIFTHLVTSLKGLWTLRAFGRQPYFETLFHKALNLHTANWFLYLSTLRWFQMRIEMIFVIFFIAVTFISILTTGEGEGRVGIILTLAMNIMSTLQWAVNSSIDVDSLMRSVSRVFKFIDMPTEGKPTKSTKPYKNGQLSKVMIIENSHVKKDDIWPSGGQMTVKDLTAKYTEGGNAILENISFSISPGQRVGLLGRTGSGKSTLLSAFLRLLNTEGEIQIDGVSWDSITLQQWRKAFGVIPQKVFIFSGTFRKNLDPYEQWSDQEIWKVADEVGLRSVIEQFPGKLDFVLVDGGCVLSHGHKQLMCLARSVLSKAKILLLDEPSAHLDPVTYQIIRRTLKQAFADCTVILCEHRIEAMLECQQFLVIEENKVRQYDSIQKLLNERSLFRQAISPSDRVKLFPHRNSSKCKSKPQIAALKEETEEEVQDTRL
`CCN(CC)CCCNC(=O)C1c2ccccc2Oc2ccccc21`: the plasma membrane CFTR intensity was 84% (inactive) and the total CFTR intensity was found to be 85%.
On the same counts, the results for `O=C(O)c1ccc(OCCn2ccnc2)cc1` are 77% (inactive) and 82%.
With `CC(=O)N1CC23C=CC(CC2CC12CCCCCC2)O3` (stereo unspecified), the plasma membrane CFTR intensity was 73% (inactive) and the total CFTR intensity stood at 77%.
The like results for `COc1ccc(OC)c(NC2=C(Cl)C(=O)N(Cc3ccccc3)C2=O)c1` were, in that order, 88% (inactive) and 100%.
Turning to `Cc1cccc(-c2ncc(CN3CCN(CC(C)C)C(CCO)C3)cn2)c1` (stereo unspecified), the plasma membrane CFTR intensity is 80% (inactive) and the total CFTR intensity amounted to 81%.
The like results for `CN(C)c1cc(NC(=O)CN2CCOCC2)c2ccccc2n1` were, in that order, 91% (inactive) and 88%.
The like results for `O=C1OC(=O)C2C1[C@@H]1CC[C@H]2O1` (stereo partly specified) were, in that order, 120% (active) and 133%.
In the case of `Cn1c(=O)c2c(ncn2Cc2ccccc2)n(C)c1=O`, the plasma membrane CFTR intensity was 81% (inactive) and the total CFTR intensity came to 82%.
In the case of `O=C(CCCC(=O)OCC1CCCO1)OCC1CCCO1` (stereo unspecified), the plasma membrane CFTR intensity is 84% (inactive) and the total CFTR intensity was determined as 84%.
Take `CC(=O)[C@@]1(O)CC[C@H]2[C@@H]3CCC4=CC(=O)CC[C@]4(C)[C@H]3CC[C@@]21C`: the plasma membrane CFTR intensity was 88% (inactive) and the total CFTR intensity came out at 89%.
The like results for `CC(=O)OCC(=O)[C@@]1(O)CC[C@H]2[C@@H]3CCC4=CC(=O)C=C[C@]4(C)[C@H]3[C@@H](O)C[C@@]21C` were, in that order, 89% (inactive) and 94%.
`CN(CCCN1CCOCC1)Cc1cn(C)nc1-c1ccccc1F`: the plasma membrane CFTR intensity is 84% (inactive) and the total CFTR intensity stood at 87%.
For the compound `Cc1cc(C)cc(Nc2nc3c([nH]2)c(=O)n(C)c(=O)n3C)c1`, the plasma membrane CFTR intensity was 98% (inactive) and the total CFTR intensity amounted to 95%.
Turning to `COc1ccc(S(=O)(=O)NC(Cc2cnc[nH]2)C(=O)O)cc1` (stereo unspecified), the plasma membrane CFTR intensity is 75% (inactive) and the total CFTR intensity was determined as 82%.
For the compound `COc1ccc(CNC(=O)c2cc3c(=O)n4ccccc4nc3n(Cc3cccnc3)c2=N)cc1`, the plasma membrane CFTR intensity is 556% (inactive) and the total CFTR intensity is 561%.
On the same counts, the results for `COc1ccc2[nH]cc(CCNC(=O)C3CCCNC3=O)c2c1` (stereo unspecified) are 87% (inactive) and 85%.
On the same counts, the results for `O=C(NCCO)c1ccc(Cl)c(Cl)c1` are 90% (inactive) and 90%.
The like results for `O=C1CC(c2ccc(OCCCCCOc3ccc(C4CC(=O)NC4=O)cc3)cc2)C(=O)N1` (stereo unspecified) were, in that order, 96% (inactive) and 95%.
Turning to `C#C[C@]1(O)CC[C@H]2[C@@H]3CCc4cc(OC5CCCC5)ccc4[C@H]3CC[C@@]21C`, the plasma membrane CFTR intensity was 41% (inactive) and the total CFTR intensity stood at 30%.
On to `CC(=O)Nc1nnc(S(N)(=O)=O)s1`, for which the plasma membrane CFTR intensity is 87% (inactive) and the total CFTR intensity was determined as 89%.
On the same counts, the results for `CCOCc1cc(C)[nH]c(=O)c1C#N` are 80% (inactive) and 83%.
For the compound `CC(=O)SC1CC2=CC(=O)CCC2(C)C2CCC3(C)C(CCC34CCC(=O)O4)C12` (stereo unspecified), the plasma membrane CFTR intensity is 177% (active) and the total CFTR intensity is 233%.
With `CC(NCCc1ccc(O)cc1)C(O)c1ccc(O)cc1` (stereo unspecified), the plasma membrane CFTR intensity was 101% (inactive) and the total CFTR intensity stood at 96%.
The like results for `COc1ccc2[nH]c3c(c2c1)CCNC3C1CC=C(C)CC1` (stereo unspecified) were, in that order, 99% (inactive) and 117%.
On the same counts, the results for `CC1CCCc2sc3ncn(N)c(=N)c3c21` (stereo unspecified) are 71% (inactive) and 71%.
With `CC(C)=CCC/C(C)=C/CC/C(C)=N/O`, the plasma membrane CFTR intensity was 84% (inactive) and the total CFTR intensity stood at 87%.
The like results for `CNC[C@H](O)c1cccc(O)c1` were, in that order, 92% (inactive) and 96%.
The like results for `CC(C)Cc1nc(NCCN2CCOCC2)c(C#N)c2c1COC(C)(C)C2` were, in that order, 96% (inactive) and 92%.
On the same counts, the results for `CC(C)NC[C@@H](O)c1ccc(O)c(O)c1` are 100% (inactive) and 111%.
For the compound `CN/C(=C/[N+](=O)[O-])NCCSCc1ccc(CN(C)C)o1`, the plasma membrane CFTR intensity was 88% (inactive) and the total CFTR intensity stood at 83%.
The like results for `CC(C)CC(NC(=O)C(NC(=O)OC(C)(C)C)C(C)C)C(=O)NC(CCC(=O)OCc1ccccc1)C(N)=O` (stereo not drawn) (Boc-Val-Leu-Glu(OBn)-NH2; configuration not given here) were, in that order, 82% (inactive) and 80%.
In the case of `COC(=O)c1ccccc1NC(=O)c1ccc(COc2ccc3c(c2)CCC3)cc1`, the plasma membrane CFTR intensity was 84% (inactive) and the total CFTR intensity came out at 83%.
On the same counts, the results for `CC1(C)C(=O)OC(c2cccs2)C2(CCCCC2)C1=O` (stereo unspecified) are 102% (inactive) and 110%.
On the same counts, the results for `Cc1cc(OCC(=O)C(C)(C)C)c2c(C)c(C)c(=O)oc2c1` are 86% (inactive) and 86%.
Regarding `CCOc1ccc(NC(=O)N[C@@H](CCSC)C(=O)OC)cc1`, the plasma membrane CFTR intensity was 88% (inactive) and the total CFTR intensity is 88%.
`C[C@H]1O[C@H]1P(=O)(O)O`: the plasma membrane CFTR intensity was 103% (inactive) and the total CFTR intensity was 108%.
For `CCCCC/C=C\C[C@H](O)/C=C/c1cccc(C[C@H](O)CCCCO)n1`, the plasma membrane CFTR intensity is 107% (active) and the total CFTR intensity came out at 126%.
As to `C#C[C@]1(O)CC[C@H]2[C@@H]3CCc4cc(O)ccc4[C@H]3CC[C@@]21C`, the plasma membrane CFTR intensity was 113% (inactive) and the total CFTR intensity amounted to 106%.
`CCn1c(C)cc2c(c1=O)C(c1ccccc1)C(C(=O)OC)=C(N)O2` (stereo unspecified): the plasma membrane CFTR intensity was 90% (inactive) and the total CFTR intensity came to 94%.
The like results for `NC12CC3CC(C1)CC(O)(C3)C2` were, in that order, 89% (inactive) and 91%.
The like results for `CCOC(=O)/C=C1\NC(C)(C)Cc2cc(OC)c(OC)cc21` were, in that order, 86% (inactive) and 89%.
On the same counts, the results for `C(=C\c1ccccc1)/CN1CCN(C(c2ccccc2)c2ccccc2)CC1` are 107% (active) and 125%.
As for `COC1CCN(C(=O)c2ccc(OC3CCN(Cc4ccccn4)CC3)cc2)CC1`, the plasma membrane CFTR intensity is 81% (inactive) and the total CFTR intensity is 75%.
